In the library only some 9.3% were active in any assay of this set; here they are far more common.
NPC1 prom act: qHTS Assay for NPC1 Promoter Activators | Huh7 NPC1 promoter luciferase reporter, 24 h | actives 2.4% (n = 320,000) | Potency, µM (titrated, usually from 9.22 µM), for the others: at the top dose activation, most hits filed as activators; also: % of control where 0% means no effect; nearly all actives have a fitted effect of over 60% in size
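Readout is luciferase luminescence, reflecting NPC1 promoter activation in stably transfected Huh7 cells after 24 h compound exposure at 37 °C in reduced-serum medium with 10% FBS.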
Rab9 prom act: qHTS Assay for Rab9 Promoter Activators. actives 2.8% (n = 320,000). Potency, µM (titrated, usually from 9.22 µM), without a hit: at the highest dose activation, negative = inhibition, actives largely listed as activators. Huh7 Rab9 promoter-luciferase reporter, luminescence, 24 h; also: % of control where 0% means no effect; nearly all actives have a fitted effect of over 60% in size
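Measured in stably transfected Huh7 cells bearing a Rab9 promoter–luciferase construct: 24 h compound treatment at 37 °C, followed by luminescence detection.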
FLuc modulator: qHTS profiling assay for firefly luciferase inhibitor/activator using purifed enzyme and Km concentrations of substrates (counterscreen for miR-21 project); Luciferin 4-monooxygenase (Photinus pyralis), P08659; purified FLuc, Km substrates, luminescence inhibition; Potency, µM (top dose mostly 57.5 µM), for the others: top-dose activity change, negative = inhibition, usual class: inhibitors; actives 6.9% (n = 360,000); AID 588342, 2011;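 also: plate controls were vehicle for no effect and reference inhibitor for full effect; nearly all actives have a fitted effect of over 55% in size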
Target sequence (P08659 whole entry, looked up): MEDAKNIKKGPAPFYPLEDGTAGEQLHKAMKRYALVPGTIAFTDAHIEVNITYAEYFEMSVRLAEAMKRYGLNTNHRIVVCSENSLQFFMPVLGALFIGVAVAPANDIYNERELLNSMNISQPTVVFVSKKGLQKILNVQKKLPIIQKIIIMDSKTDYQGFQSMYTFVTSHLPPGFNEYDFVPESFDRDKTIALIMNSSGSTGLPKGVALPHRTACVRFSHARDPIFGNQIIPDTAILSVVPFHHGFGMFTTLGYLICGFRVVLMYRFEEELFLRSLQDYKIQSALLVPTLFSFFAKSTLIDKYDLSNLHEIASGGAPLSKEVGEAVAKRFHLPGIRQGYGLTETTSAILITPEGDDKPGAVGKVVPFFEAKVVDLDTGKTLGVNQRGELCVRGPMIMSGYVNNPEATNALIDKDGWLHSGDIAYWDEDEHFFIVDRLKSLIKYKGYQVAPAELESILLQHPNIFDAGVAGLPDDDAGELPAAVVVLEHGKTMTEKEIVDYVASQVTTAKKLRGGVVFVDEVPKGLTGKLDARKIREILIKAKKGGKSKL
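Purified P. pyralis luciferase (10nM final) with 10uM D-luciferin and 10uM ATP (Km levels) in 50mM Tris acetate pH 7.5, 10mM Mg acetate, 0.01% Tween-20, 0.05% BSA; qHTS 6-point titration, ~60 µM downward; luminescence read.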
SMN2 splice enh: qHTS Assay for Enhancers of SMN2 Splice Variant Expression | Potency, µM (top dose mostly 46.1 µM), without a hit: at the top dose activity change, positive = activation, usual class: activators | HEK293 SMN2-luciferase splicing reporter, luminescence, 30-36 h | actives 2.8% (n = 210,000); also: % of control where 0% means no effect; nearly all actives have a fitted effect of over 55% in size
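qHTS luciferase splicing reporter: luminescence rises when SMN2 exon 7 is included in transfected HEK293 cells. Compound exposure lasted 30-36 h at 37C, with 4.5 mM final sodium butyrate as control, followed by a ONE-Glo read.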
ELG1 genotox: qHTS screen for small molecules that induce genotoxicity in human embryonic kidney (HEK293T) cells expressing luciferase-tagged ELG1; HEK293T ELG1-luciferase reporter, luminescence, 16 h; Potency, µM (doses to about 46 µM), for inactives: at the highest dose activity change, positive = activation, most hits filed as activators; actives 1.3% (n = 330,000); AID 504466, 2011; also: % of control where 0% means no effect; nearly all actives have a fitted effect of over 60% in size
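DMSO vehicle served as control against compound-treated ELG1-luciferase HEK293T cells; exposure lasted 16 hr at 37 °C and 5% CO2, followed by ONE-Glo luminescence detection after 30 min.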
ELG1 repair inh: qHTS screen for small molecules that inhibit ELG1-dependent DNA repair in human embryonic kidney (HEK293T) cells expressing luciferase-tagged ELG1; HEK293T ELG1-luciferase reporter, luminescence, 16 h; DNA damage induced by 5-fluorouridine; Potency, µM (series often up to 46.1 µM), inactives show top-dose activity change, negative = inhibition, most hits filed as inhibitors; actives 2.3% (n = 330,000); AID 504467, 2011; also: % is scaled to controls: 0 for no effect and ±100 for the full control effect; nearly all actives have a fitted effect of over 55% in size
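HEK293T cells expressing luciferase-tagged ELG1 (2,000/well) received 5-Fluorouridine plus compound or DMSO for 16 hr at 37 °C. Luciferase was read by ONE-Glo luminescence after 30 min at room temperature.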
Active calls of the source: *; ? = inconclusive; · = no result given; [ ] = another dose, or the depositor's remark. Calls follow the shape of the dose curve; as a rule, active = well fitted curve in the direction sought with a large enough effect; inconclusive = small, poorly fitted or top-dose-only effect, or another doubt; inactive = no such curve, though single readings can be large; an effect the other way counts as inactive or inconclusive. Potency is read from the fitted curve at half-maximal effect.

SMILES	NPC1 prom act	Rab9 prom act	FLuc modulator	SMN2 splice enh	ELG1 genotox	ELG1 repair inh
CCOc1ccc(CN2C(=O)CC(=O)N(S(=O)(=O)c3ccc(OCC)cc3)C2=O)cc1	2.1%	1.1%	-1.3%	·	1.2%	2.3%
c1cncc(-c2nnc3sc(-c4ccco4)nn23)c1	-6.3%	0.9%	2.4%	-19.2%	-3.3%	4.7%
CCn1cc(C(=O)O)c(=O)c2cnc(N3CCN(C(=S)Nc4ccccc4C(F)(F)F)CC3)nc21	-5.5%	-8.1%	-0.8%	·	-12.2%	14.6µM*
Clc1ccccc1CSc1ncn(-c2ccccc2)n1	3.55µM*	?	7.57µM*	22.4µM*	?	?
C=C(C)CNC(=O)CCc1nnc(Cc2cccc(C(F)(F)F)c2)o1	20.4%	?	21.3µM*	11.2µM*	18.3µM*	?
Cc1ccc(-n2c(=O)c3ccccc3n(CC(=O)Nc3cccc(C(F)(F)F)c3)c2=O)cc1	·	·	-8.1%	-5.7%	·	·
Oc1ccc(/C=N/NC(=S)N/N=C/c2ccc(O)cc2)cc1	21.3%	26.1%	0.19µM*	?	?	28.0%
COc1ccc(Cc2nc3ccc(C(=O)NCc4cc(C)no4)cc3o2)cc1	3.98µM*	3.55µM*	13.5µM*	·	16.4µM*	?
CCc1ccc(NS(=O)(=O)c2ccc3[nH]cc(C(=O)NCCCOC(C)C)c(=O)c3c2)cc1	·	·	-8.6%	-8.0%	·	·
CCOC(=O)c1ccc(Oc2cc(C)nc(Cl)n2)cc1	-0.7%	-2.6%	-3.0%	·	0.5%	?
Cc1ccccc1NC(=O)CSc1ccncc1	5.0%	-2.8%	-21.7%	·	-2.1%	12.1%
CCOC(=O)[C@@H]1[C@H]2COc3cc(OC)ccc3[C@@H]2N2C(=O)N(c3ccc(F)cc3)C(=O)[C@@]12C	·	·	·	·	2.7%	?
COc1ccc(N2CCN(C(=O)C(NC(=O)c3c(F)cccc3F)C(C)C)CC2)cc1 (configuration not stated)	3.2%	-2.8%	1.6%	·	-4.2%	-24.6%
O=C(Cn1c(=O)n(Cc2ccc3c(c2)OCO3)c(=O)c2ccccc21)Nc1cccc(Cl)c1	·	·	4.5%	7.4%	·	·
N/C(=N\OC(=O)c1cccc(Cn2cc(C(F)(F)F)ccc2=O)c1)c1ccccc1	2.1%	-3.3%	?	·	-5.2%	-6.0%
O=C(O)c1cccc2c1-c1ccccc1/C2=N\Nc1ccccc1	3.16µM*	?	10.7µM*	·	12.2%	?
COc1ccc(-c2cc(C(=O)N(C)CC(=O)Nc3cccc(F)c3)c3ccccc3n2)cc1	-0.5%	-4.1%	19µM*	·	-11.6%	?
COC(=O)C(Cc1c[nH]c2ccccc12)NC(=O)c1ccc2nc[nH]c2c1 (configuration not stated)	-3.1%	-1.8%	2.39µM*	·	2.7%	?
CC(Sc1nncn1C)C(=O)Nc1nnc(-c2ccccc2)s1 (configuration not stated)	?	?	15.1µM*	14.1µM*	16.4µM*	?
CCc1ccc(CNC(=O)c2ccc3nc(SCc4ccc(F)cc4)n(C)c3c2)cc1	·	·	5.7%	1.9%	·	·
COc1ccc(NS(=O)(=O)c2ccc(N3CCCC3)c(NC(=S)Nc3ccc(SC(F)F)cc3)c2)cc1	-1.5%	0.8%	-17.5%	3.1%[1.84 µM]	-9.1%	23.1µM*
O=C(Nc1nncs1)c1ccc2c(c1)OCO2	23.2%	29.8%	15.1µM*	·	?	?
c1ccc2ncc(-n3cnnn3)cc2c1	7.0%	0.4%	-3.6%	-4.9%	9.7%	-1.1%
CCOC(=O)c1cnc(-n2nc(C)cc2C)nc1NNc1nc(C)cc(C)n1	0.9%	-0.7%	1.8%	·	-6.2%	11.6µM*
CSc1nnc(NC(=O)c2ccc3c(c2)OCO3)s1	0.224µM*	0.112µM*	0.477µM*	·	0.259µM*	?
SMILES	NPC1 prom act	Rab9 prom act	FLuc modulator	SMN2 splice enh	ELG1 genotox	ELG1 repair inh
Cc1cn([C@H]2C[C@H](O)[C@@H](CCC(=O)NCCCn3ccnc3)O2)c(=O)[nH]c1=O	·	·	·	·	4.9%	?
NC(=O)COC(=O)[C@H](Cc1c[nH]c2ccccc12)NC(=O)c1ccc(F)cc1	-3.8%	3.0%	23.9µM*	·	-2.0%	4.2%
COc1cc(NC(=O)c2cnc(N)s2)cc(C(=O)Nc2cccc(C(F)(F)F)c2)c1	12.6%	11.0%	12µM*	·	-2.5%	0.0%
COc1ccc(CCN2C(=O)c3[nH]nc(-c4ccccc4O)c3C2c2cccc(O)c2)cc1OC (configuration not stated)	1.6%	-0.8%	-4.3%	8.5%	-2.8%	18.4µM*
CCCN(CCC)CCNC(=O)C1CCCN(S(=O)(=O)c2cccc3nsnc23)C1 (configuration not stated)	·	·	1.4%	-19.6%	·	·
COc1ccc(C(=O)/C=C2/C(=O)Nc3ccccc32)cc1OC	-0.9%	-0.8%	-13.7%	·	6.6%	7.2%
CCOc1ccc(NC(=O)CC2S/C(=N/N=C3CCCCCC3)NC2=O)cc1 (configuration not stated)	0.8%	17.1%	0.8%	·	-9.5%	-6.7%
NC(=O)OCC(O)COc1ccc(Cl)cc1 (configuration not stated)	-0.9%	-2.0%	0.9%	·	?	?
CCOC(=O)N1CCN(c2nc(-c3ccc(Cl)cc3)cs2)CC1	3.5%	6.7%	16.9µM*	-25.8%	?	?
CCOC(=O)N1CCN(C(=O)CCc2ccc(S(=O)(=O)NCCc3ccccc3)cc2)CC1	0.0%	0.6%	2.0%	-24.2%	3.7%	14.6µM*
NC(=S)NN=Cc1ccc(-c2ccc(S(=O)(=O)Nc3ncccn3)cc2)o1	·	·	·	·	1.6%	3.2%
